HT1080 IDH1KD tx – HT-1080 IDH1 knockdown cell toxicity (counter line). Potency, µM (top dose mostly 46.1 µM), inactives show at the highest dose activity, negative = toxicity, hits mostly cytotoxic. HT-1080 IDH1 knockdown viability, ATP luminescence, 48 h. AID 686971. 2% of 360,000 active;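 note: 0% = DMSO wells and -100% = cell-free medium wells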
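In this qHTS, HT-1080 cells depleted of IDH1 are exposed for 48 h at 37 °C to compound titrations. Toxicity is scored from CellTiter-Glo luminescence, with DMSO as full viability and medium alone as none.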
HepG2 viability – kills HepG2 cells in TGF-b inhibitor counter-screen; HepG2 CAGA-GFP viability, ATP luminescence, 18 h; Potency, µM (titrated, usually from 46.1 µM), for inactives: at the top dose activity change, negative = cytotoxicity, usual class: cytotoxic; 0.76% of 410,000 active; AID 588856
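CellTiter-Glo luminescence gave cytotoxicity after 18 hours at 37 degrees C. The cells were HepG2 CAGA-GFP in 1% FBS DMEM, stimulated with 500 pg/mL TGF-beta after compound addition. %Activity was normalised to no-cell wells (complete cell-killing) and DMSO (no toxicity), and curves were fitted and classified.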
TGFb SMAD3 inh – TGF-b pathway inhibition; HepG2 CAGA-GFP TGF-b/SMAD3 reporter, GFP fluorescence, 18 h; TGF-beta stimulated, 500 pg/mL final; Potency, µM (doses to about 46.1 µM), for inactives: top-dose activity, negative = inhibition, actives largely listed as inhibitors; 1.2% of 410,000 active; note: % is set by controls: 0 for no effect and ±100 for the full control effect; nearly all actives have a fitted effect of over 65% in size
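Inhibition was scored as loss of TGF-beta-induced (500 pg/mL final, 18 hours, 37 degrees C) GFP in HEPG2 cells carrying a CAGA-GFP reporter, in DMEM with 1% FBS. Well GFP was summed per cell; Activity was normalised to unstimulated and stimulated DMSO wells, then concentration-response fitting.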
ATXN viability – reduces viability in counter-screen for ATXN expression inhibitors; S2 cells (HEK-293 line with an ATXN2-luciferase reporter) viability, CellTiter-Fluor protease fluorescence, 24 h; 0.49% of 400,000 active; AID 651635; Potency, µM (highest dose often 56.7 µM), most hits filed as cytotoxic; note: nearly all actives have a fitted effect of over 40% in size
HT1080NT lethal – kills 2HG-producing HT-1080-NT fibrosarcoma cells; HT-1080-NT fibrosarcoma viability, CellTiter-Glo ATP luminescence, 48 h; 1.6% of 360,000 active; Potency, µM (series often up to 46.1 µM), for the others: at the highest dose activity, negative = less viability, actives largely listed as cytotoxic;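 note: NT is the 2HG producing partner of a matched IDH1 knockdown line; 0% = DMSO-treated cells and -100% = media-only wells without cells; nearly all actives have a fitted effect of over 55% in size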
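HT-1080-NT fibrosarcoma cells (2HG-overproducing), 750 cells/well in RPMI with 5% FBS, dosed after 2 h and incubated 48 h at 37C. CellTiter-Glo luminescence normalized to DMSO and no-cell wells; concentration-response curves fitted and classed.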
ATXN2 expr inh – inhibitors of ATXN2 expression; HEK-293 ATXN2-luciferase reporter, luminescence, 24 h; Potency, µM (top dose mostly 57 µM), for inactives: at the highest dose activity change, negative = inhibition, hits mostly inhibitors; 0.72% of 360,000 active; AID 1745845; note: % is set by controls: 0 for no effect and ±100 for the full control effect; nearly all actives have a fitted effect of over 55% in size
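ATXN2-luciferase reporter cells (luciferase flanked by upstream and downstream ATXN2 gene portions) were treated 24 h at 37 °C with compounds at up to 57 uM. SteadyGlo luminescence gave expression; GF-AFC fluorescence gave viability.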
Starred values were filed as active, the others as inactive; i = inactive; ? = inconclusive; / = no result given; ! = not active in a repeat; [ ] = another dose, or the depositor's remark. This is a sample that favours compounds with a hit; in the whole collection about 3.9% have one here. Calls come from the whole dose curve; as a rule, active = well fitted curve in the direction sought with a large enough effect; inconclusive = small, poorly fitted or top-dose-only effect, or another doubt; inactive = no such curve, though single readings can be large; an effect the other way counts as inactive or inconclusive. Potency is the fitted concentration of half-maximal effect.

SMILES	HT1080 IDH1KD tx	HepG2 viability	TGFb SMAD3 inh	ATXN viability	HT1080NT lethal	ATXN2 expr inh
Cc1cc(NC(=O)CSc2nnc3c(C)cc4c(C)ccc(C)c4n23)no1	6.3µM*	1%	0%	?	6.3µM*	-16%
O=[N+]([O-])c1cc(S(=O)(=O)N2CCCCCC2)ccc1Cl	?	-3%	0%	/	23µM*	-5%[11.3 µM]
Cc1ccccc1NC(=O)C(=O)NCC(c1ccc2c(c1)OCO2)N1CCN(c2ccccc2)CC1 (stereo not given)	/	-3%	-2%	/	/	/
CC(C)NC(=O)[C@@H]1C[C@@H](Sc2ccccn2)CN1C1CCN(C)CC1	/	/	/	i	/	/
O=C(Nc1cccs1)Nc1ccc(Br)cc1F	?	-36%	11µM*	i	?	-11%
CN1CCCc2cc(/C=C/c3ccnc4ccccc34)ccc21	/	-55%	118%	/	/	/
Cc1ccc(S(=O)(=O)N2CCN(Cc3cc(Br)ccc3O)CC2)cc1	/	1%	10µM*	i	/	-27%
CCN1CCN(CCCNC(=O)c2cc3c(s2)-c2ccccc2OC3)CC1	?	-30%	?	i	?	?
COc1cc(OC)cc(C(=O)N2CCCC(n3cc(C(=O)NCC(C)C)nn3)C2)c1 (stereo not given)	/	/	/	i	/	/
C#CC(C)(CC)OC(=O)c1ccccc1C(=O)O (stereo not given)	/	/	/	i	/	7%
O=C(c1ccncc1)N1N=C(c2ccc(Br)cc2)CC1c1ccccc1O (stereo not given)	?	-25%	?	i	?	?
CCOC(=O)c1c(C)n(-c2ccc(C)cc2)c2ccc(OCC(O)CNCC3CCCO3)cc12 (stereo not given)	-27%	-112%	?	?	?	?
Cc1ccnc(NC(c2ccccc2)c2ccc3cccnc3c2O)c1 (stereo not given)	?	-10%	?	i	?	?
COc1ccc(C(=O)NCC2Cc3cc(C)cc(-c4nc5ccccc5s4)c3O2)c(OC)c1OC (stereo not given)	/	/	/	i	/	/
COc1cc2sc(-c3ccccc3OC)c(-c3ccc(OCCN4CCOCC4)cc3)c2cc1OC	?	-16%	24%	?	?	-19%
NC(=O)COC(=O)c1ccc(Cl)c(S(=O)(=O)N(Cc2ccccc2)c2ccc(Cl)cc2)c1	?	1%	16µM*	i	?	8%[11.3 µM]
COc1ccc(OCC(=O)Nc2nnc(S(=O)(=O)N3CCc4ccccc43)s2)cc1	/	-34%	?	i	/	7%
Cc1ccc(NC(=O)CSc2nc3ccccc3c3nc(CCc4c(C)n[nH]c4C)nn23)c(C)c1	/	2%	4%	i	/	9%
COc1cccc(-n2cc(C(=O)Nc3cccc(C(F)(F)F)c3)c3ccccc3c2=O)c1	/	-28%	?	/	/	/
CN(C)CC/C=C1/c2ccccc2Sc2c(O)cc(Cl)cc21	23µM*	0%	10%	?	?	-17%
COc1ccc(OC)c(-c2nnc3n2N=C(c2ccc(OC)c(OCC4CC4)c2)CS3)c1	/	-26%	7.9µM*	?	/	?
OC(CNc1ccnc2cc(Cl)ccc12)CNC1CCCCC1 (stereo not given)	21µM*	-93%	?	/	21µM*	32µM*
Cc1cccc(/C=N/NC(=O)Cc2cccs2)c1	-1%	13%	30%	i	1%	25%
Cc1ccc(NC(=O)c2nc(S(C)(=O)=O)ncc2N(Cc2ccc(C(C)(C)C)cc2)Cc2ccco2)cc1C	/	-7%	-11%	i	/	5%
COc1ccc2sc(-c3ccccc3OC)c(-c3ccc(OC)c(F)c3)c2c1	22%	-24%	-2%	i	?	-6%
SMILES	HT1080 IDH1KD tx	HepG2 viability	TGFb SMAD3 inh	ATXN viability	HT1080NT lethal	ATXN2 expr inh
Cc1cc(C)cc(-n2c(C)nc3cc(C(=O)NCc4ccccc4Cl)ccc32)c1	/	-32%	?	?	/	?
COc1ccc(Cn2c(C(=O)O)c(CNCc3ccco3)c3ccc(C)cc32)cc1	/	-24%	42%	7.9µM*	/	-13%
Cc1ccc(NC(=O)C2CCN(c3nnc(C)c4c(C)n(-c5ccccc5)nc34)CC2)cc1Cl	/	8%	?	i	/	2%
CCN(CC)C(=S)SSC(=S)N(CC)CC	0.0052µM*!	-56%	?	71µM*!	?	?
Cc1ccc(C(=O)NC2c3ccccc3-c3ccccc32)cc1	2.6µM*	10%	4%	?	?	-13%
Nc1nc2ccccc2cc1-c1cccs1	15%	5%	-17%	i	5%	52%
COc1ccc(Cl)cc1NC(=O)c1cccc([N+](=O)[O-])c1O	?	-20%	11µM*	?	?	?
CCCCOc1cccc(OCC(=O)Nc2nc3ccccc3[nH]2)c1	-9%	13µM*	14µM*	i	-10%	-17%
CCc1nnc(NC(=O)c2ccc(S(=O)(=O)N3CCCc4ccccc43)cc2)o1	7.1µM*	4%	-15%	?	?	?
CCN(CC)c1ccc(NC(=O)c2ccccc2F)cc1	16µM*	-15%	5%	i	?	19%
Cc1ccc(S(=O)(=O)n2cc(C=O)c3ccccc32)cc1	23µM*	-30%	?	i	16µM*	?
Cc1ccc(CN2C(=O)N/C(=C\c3ccc(N4CCOCC4)cc3)C2=O)cc1	2%	-3%	-12%	?	6%	-17%
O=C1[C@H]2CCCC[C@H]2C(=O)N1CCCCN1CCN(c2nsc3ccccc23)CC1	?	-17%	?	?	23µM*	?
Cc1ccccc1C(=O)N1CCN(c2ccc(NC(=S)NC(=O)c3ccco3)cc2)CC1	?	-24%	?	14µM*	?	/
O=C(c1cc(-c2ccccc2)nc2ccccc12)N1N=C(C(F)F)CC1(O)C(F)F (stereo not given)	-15%	-33%	-12%	i	-6%	5%
C=CCOc1c(Cl)cc(CNc2ccc(N(C)C)cc2)cc1OC	16µM*	-65%	?	?	-15%[9.24 µM]	27%
C#CCN(C[C@@H]1[C@@H](OC(=O)NCc2ccccc2F)[C@@H](OC(=O)NCc2ccccc2F)Cn2c(=O)ccc(=O)n21)S(=O)(=O)c1ccc(C)cc1	6.5µM*	13µM*	11µM*	4µM*	6.5µM*	4µM*
